The list is not random: actives were taken first. Their share in the collection is about 12%.
JMJD2A Tudor = JMJD2A Tudor domain (human) inhibition; O75164; AID 504339; Potency, µM (series often up to 114 µM), for the others: top-dose activity change, negative = inhibition, actives largely listed as inhibitors; AlphaScreen JMJD2A-Tudor / H3K4me3 peptide binding; 390,000 compounds, 4.4% hits; further: on the % scale 0 is the no-effect control and ±100 the full control effect; nearly all actives have a fitted effect of over 50% in size
G9a inh = inhibitors of human histone lysine methyltransferase G9a | Potency, µM (titrated, usually from 102 µM), for inactives: at the highest dose activity, negative = inhibition, actives largely listed as inhibitors | 350,000 compounds, 8.8% hits | G9a H3K9 monomethylation, AlphaScreen, 2 h | Q96KQ7 | AID 504332; further: on the % scale 0 is the no-effect control and ±100 the full control effect; nearly all actives have a fitted effect of over 75% in size
Target sequence (Q96KQ7 913-1193 limits assumed): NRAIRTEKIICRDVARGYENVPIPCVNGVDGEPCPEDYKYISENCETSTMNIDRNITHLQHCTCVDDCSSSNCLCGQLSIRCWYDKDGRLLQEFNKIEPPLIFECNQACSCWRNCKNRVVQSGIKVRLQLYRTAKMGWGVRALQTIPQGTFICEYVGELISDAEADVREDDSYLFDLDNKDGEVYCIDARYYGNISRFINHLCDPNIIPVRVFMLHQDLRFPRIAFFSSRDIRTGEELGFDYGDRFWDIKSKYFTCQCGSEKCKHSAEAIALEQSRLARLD
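Chemiluminescent proximity detection of H3K9 monomethylation, read after 10 min bead incubation in the dark. Reaction: 20 nM G9a, 500 nM biotin-H3K9 peptide, 20 uM SAM cofactor, 2 h, room temperature, following 15 min enzyme-compound preincubation.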
L3MBTL1 block = L3MBTL1 (human) inhibition; AlphaScreen L3MBTL1–H3K9me1 peptide binding; Q9Y468; 230,000 compounds, 0.66% hits; Potency, µM (highest dose often 57.1 µM), for the others: at the top dose activity, negative = inhibition, hits mostly inhibitors; further: on the % scale 0 is the no-effect control and ±100 the full control effect; nearly all actives have a fitted effect of over 60% in size
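First, the protein-peptide complex forms for 30 min at room temperature (L3MBTL1 50 nM, biotinylated H3K9me1 peptide 75 nM). Next, compounds are pin-transferred and incubated 30 min. Finally, AlphaScreen beads are added and read after 30 min.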
HP1b chromo inh = inhibitors of HP1-beta chromodomain binding to methylated histone tails. AlphaScreen HP1-beta / biotin-H3K9me3 peptide binding. 390,000 compounds, 0.56% hits. P83916. Potency, µM (series often up to 114 µM), for inactives: top-dose activity change, negative = inhibition, most hits filed as inhibitors; further: nearly all actives have a fitted effect of over 70% in size
Target sequence (P83916 whole entry, looked up): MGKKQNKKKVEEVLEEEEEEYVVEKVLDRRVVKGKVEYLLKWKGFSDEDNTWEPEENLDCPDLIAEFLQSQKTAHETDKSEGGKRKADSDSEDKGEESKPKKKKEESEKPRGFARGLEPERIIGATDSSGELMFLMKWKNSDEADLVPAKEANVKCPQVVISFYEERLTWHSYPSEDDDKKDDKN
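AlphaScreen: HP1-beta (50 nM) preformed 30 min with biotin-H3(1-18)K9me3 peptide (50 nM) in PBS pH 7.4, 0.01% Tween-20. Compound added for 30 min at RT, then streptavidin donor/nickel chelate acceptor beads (10 ug/mL) for 30 min.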
Sfp inh = inhibitors of Bacillus subtilis Sfp phosphopantetheinyl transferase | Q9F4F7 | Biochemical Sfp PPTase activity, qHTS | Potency, µM, without a hit: largest response in the series, negative = inhibition, most hits filed as inhibitors | 310,000 compounds, 3.5% hits;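 further: the enzyme is Sfp with the accession as filed and its product quenches rhodamine fluorescence; 0% = enzyme reaction without inhibitor and -100% = no enzyme wells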
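Step 1, compound plus 15 nM Sfp-PPTase, 15 min, room temperature. Step 2, add rhodamine-CoA (5 uM) and BHQ-2-YbbR (12.5 uM). Step 3, read 525/598 nm fluorescence at 0 and 30 min.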
BAZ2B block = inhibitors of human BAZ2B bromodomain; Q9UIF8; AlphaScreen BAZ2B-H3K14Ac peptide displacement; Potency, µM (series often up to 114 µM), for the others: at the highest dose activity change, negative = inhibition, most hits filed as inhibitors; 360,000 compounds, 4.4% hits; further: on the % scale 0 is the no-effect control and ±100 the full control effect; nearly all actives have a fitted effect of over 60% in size
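AlphaScreen displacement of biotin-H3(5-23)K14Ac peptide (50 nM final) from BAZ2B (50 nM final) in PBS pH 7.4, 0.01% Tween-20; complex preformed 30 min RT, then compounds (top 110 uM) 30 min RT, beads 20 min dark.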
Starred values were filed as active, the others as inactive; [ ] = another dose, or the depositor's remark. The call rests on the fitted dose curve; in most records, active means well fitted curve in the direction sought with a large enough effect; inconclusive means small, poorly fitted or top-dose-only effect, or another doubt; inactive means no such curve, though single readings can be large; an effect the other way counts as inactive or inconclusive. Potency means the concentration at half of the fitted maximal effect.

Results for COc1ccc(CCNC(=O)CCc2cc(OC)c(OC)c(OC)c2)cc1 ?
JMJD2A Tudor: 7%; G9a inh: 3%; HP1b chromo inh: 59%; Sfp inh: 2%; BAZ2B block: -2%

What do the screens show for `O=C(Nc1c2c(nn1-c1ccc(Cl)cc1)CS(=O)(=O)C2)c1ccc(Br)cc1`?
JMJD2A Tudor: -18%; G9a inh: 4%[59 µM]; HP1b chromo inh: -4%; BAZ2B block: 4%

Results for CCc1ccc(NC(=O)CC2C(=O)N(c3ccc(Cl)cc3)C(=O)N2Cc2cccs2)cc1 (stereo not given) ?
JMJD2A Tudor: 9%; G9a inh: inconclusive; HP1b chromo inh: 30%; BAZ2B block: -11%

Results for C/C(=N\OCC(=O)OCC(=O)N(C)c1ccccc1)c1ccc2c(c1)OCO2 ?
JMJD2A Tudor: 5%; G9a inh: 9%[12.7 µM]; L3MBTL1 block: 4%; HP1b chromo inh: 35%; BAZ2B block: 79µM*

Results for CC(=NNC(=S)SCc1ccccc1)c1ccccn1 ?
JMJD2A Tudor: 20µM*; HP1b chromo inh: -15%

How did O=C(Cn1c(=O)c2cccn2c2cccnc21)NCc1cccc(F)c1 do in these assays?
JMJD2A Tudor: -3%; G9a inh: 1%[59 µM]; HP1b chromo inh: 30%; BAZ2B block: -3%

What do the screens show for `Cc1cccc(N2CCN(S(=O)(=O)c3c(C(=O)N4CCC(C)CC4)c(C)n(C)c3C)CC2)c1C`?
JMJD2A Tudor: inconclusive; G9a inh: 7%[12.7 µM]; HP1b chromo inh: -10%; BAZ2B block: inconclusive

Results for CCOc1cc(N2CCOCC2)c(OCC)cc1NC(=O)Cn1cnnn1 ?
JMJD2A Tudor: -21%; L3MBTL1 block: -3%; HP1b chromo inh: 22%

Results for CC(C)c1ccc(NC(=O)CSc2nc(=O)n(Cc3ccccn3)c3c2CCC3)cc1 ?
JMJD2A Tudor: -24%; G9a inh: -9%[59 µM]; HP1b chromo inh: 55%; BAZ2B block: 12%

Results for CCOC(=O)c1sc2ccccc2c1S(=O)(=O)N1CCN(c2cccc(OC)c2)CC1 ?
JMJD2A Tudor: -24%; G9a inh: -41%[59 µM]; HP1b chromo inh: 17%; BAZ2B block: inconclusive

Results for COc1cc(OC)nc(NC(C)=O)n1 ?
JMJD2A Tudor: 3%; L3MBTL1 block: 5%; HP1b chromo inh: 28%; Sfp inh: 0%; BAZ2B block: 8%

What do the screens show for `CCSc1oc(-c2ccccc2)nc1S(=O)(=O)c1ccccc1`?
JMJD2A Tudor: 14%; G9a inh: inconclusive; HP1b chromo inh: 67%; Sfp inh: -19%; BAZ2B block: 5%

What do the screens show for `CC(=O)Nc1ccc(NC(=O)c2ccco2)cc1`?
JMJD2A Tudor: -7%; G9a inh: 18%[2.33 µM]; HP1b chromo inh: 23%; Sfp inh: 17%; BAZ2B block: 10%

What do the screens show for `O=C(O)CCCNc1cc(N2CCN(C(=O)c3ccco3)CC2)c2noc3c2c1C(=O)c1ccccc1-3`?
JMJD2A Tudor: 35µM*; G9a inh: 10µM*; HP1b chromo inh: 35µM*; Sfp inh: -3%; BAZ2B block: 18µM*

What do the screens show for `S=c1[nH]nc(CNc2cccc(Cl)c2)o1`?
JMJD2A Tudor: -26%; G9a inh: 18µM*; L3MBTL1 block: -8%; HP1b chromo inh: 21%; Sfp inh: 1%; BAZ2B block: -22%

How did Cc1nc2nc(SCC(=O)N(C)Cc3ccccc3)nn2c(C)c1Cc1ccccc1Cl do in these assays?
JMJD2A Tudor: -13%; G9a inh: -8%[59 µM]; HP1b chromo inh: 19%; BAZ2B block: -16%

How did Cc1ccsc1CN(C(=O)c1ccc(OCC(C)C)cc1)C1CCS(=O)(=O)C1 (stereo not given) do in these assays?
JMJD2A Tudor: -19%; G9a inh: -6%[59 µM]; HP1b chromo inh: 16%; BAZ2B block: -15%

How did CCC(CC)c1nnc(NC(=O)COc2ccc3c(c2)OCO3)s1 do in these assays?
JMJD2A Tudor: inconclusive; G9a inh: 8.9µM*; HP1b chromo inh: inconclusive; Sfp inh: 25µM*; BAZ2B block: inconclusive

What do the screens show for `Cc1ccc2nc(NC(=O)COC(=O)CSc3nc(C)cc(C)n3)sc2c1`?
JMJD2A Tudor: -13%; G9a inh: 45µM*; L3MBTL1 block: -7%; HP1b chromo inh: 34%; Sfp inh: inconclusive; BAZ2B block: -37%

What do the screens show for `O=C(Cn1nnc(-c2ccc(F)cc2)n1)N1CCCCC1`?
JMJD2A Tudor: 7%; G9a inh: 22%; L3MBTL1 block: -3%; HP1b chromo inh: 30%; Sfp inh: 17%; BAZ2B block: -16%

Results for CC1CCN(CCOc2cccc(Br)c2)CC1 ?
JMJD2A Tudor: 7.9µM*; G9a inh: 7.9µM*; L3MBTL1 block: -4%; HP1b chromo inh: inconclusive; Sfp inh: inconclusive; BAZ2B block: 56µM*

What do the screens show for `Cc1nc(Nc2ccccc2F)c2oc3ccccc3c2n1`?
JMJD2A Tudor: 5%; G9a inh: 32µM*; HP1b chromo inh: 23%; Sfp inh: -3%; BAZ2B block: -36%

How did C#CCOCCOCCOCCNc1nc(N2CCN(C(=O)[C@H]([C@@H](C)O)n3cc(CCCCN)nn3)CC2)nc(N2CCN(C(=O)[C@H](CCCCN)n3cc(CC(C)O)nn3)CC2)n1 (stereo not given in full) do in these assays?
JMJD2A Tudor: -35%; G9a inh: -13%[2.33 µM]; L3MBTL1 block: 3%; HP1b chromo inh: 15%; BAZ2B block: -1%

Results for O=[N+]([O-])c1cccc(-c2nnc3ccc4ccccc4n23)c1 ?
JMJD2A Tudor: inconclusive; G9a inh: 14µM*; L3MBTL1 block: -17%; HP1b chromo inh: -17%; Sfp inh: -18%; BAZ2B block: inconclusive

What do the screens show for `COc1ccc(/C=N/c2c(-c3ccco3)nc3ccccn23)cc1OC`?
JMJD2A Tudor: -34%; G9a inh: 71µM*; L3MBTL1 block: -12%; HP1b chromo inh: -6%; Sfp inh: -17%; BAZ2B block: inconclusive

How did COc1ccc(C(C)=O)cc1CSc1nc2cc(C(=O)O)ccc2c(=O)n1Cc1ccccc1 do in these assays?
JMJD2A Tudor: -31%; G9a inh: inconclusive; L3MBTL1 block: -5%; HP1b chromo inh: 15%; Sfp inh: -8%; BAZ2B block: 50µM*

What do the screens show for `CC1CC(C)(C)CC2(C1)NC(=O)N(CC(=O)N1CCN(S(=O)(=O)c3ccc(F)c(F)c3F)CC1)C2=O` (stereo not given)?
JMJD2A Tudor: 20µM*; HP1b chromo inh: 26%

What do the screens show for `N=C1/C(=C\c2ccc(-c3ccc(C(=O)O)cc3)o2)C(=O)N=C2SC=C(c3ccccc3)N12`?
JMJD2A Tudor: 14µM*; HP1b chromo inh: 16µM*; Sfp inh: 32µM*; BAZ2B block: 4.5µM*

Results for C#CCOCCOCCOCCNc1nc(N2CCN(C(=O)CCCCCCCCCCNC(=O)[C@H](CCCN=C(N)N)n3cc(C[C@@H](C)CC)nn3)CC2)nc(N2CCN(C(=O)CCCCCCCCCCNC(=O)[C@@H]([C@H](C)CC)n3cc(CCCCCN)nn3)CC2)n1 ?
G9a inh: 10%[2.33 µM]; L3MBTL1 block: -28%; BAZ2B block: 56µM*

Screening data deposited in PubChem BioAssay by National Center for Advancing Translational Sciences (NCATS).
